A word on the inhibition: it is the change of the read-out against control, counted positive when it falls.

Structures are written as SMILES. For some assays here: Measured potencies and affinities stand elsewhere. Activity calls are given as the source filed them. Unless noted, the rule behind the calls is not given here.

The nature of experiment [1]: antimalarial activity against Dd2 strain (AID 2302;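 active = growth inhibition above 50% at the single 2 µM test dose, taken to imply half-maximal potency below 2 µM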;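 note: 0% = DMSO untreated growth and 100% = chloroquine plus artemisinin killed control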). The note with it: P. falciparum Dd2 in RBCs, LDH growth readout, 72 h; at 2 µM; stronger effect = higher value.
Experiment [2] in a line: human hepatoma cell viability loss – ATP luminescence, cytotoxicity control for P. falciparum antimalarial project, primary screen (AID 2303;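 active = inhibition above 50%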;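 note: 0% = DMSO wells and 100% = digitonin-killed cells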). The note with it: HepG2 viability, 24-48 h, at 10 µM, stronger effect = higher value.
Experiment [3] concerns the target L-lactate dehydrogenase (Plasmodium falciparum (isolate CDC / Honduras)) (UniProt Q27743). Nature of the experiment: PfLDH activity inhibition – cell lysate, 3D7 strain, counter-screen for P. falciparum growth inhibition project (AID 2304).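 Note: 0% = vehicle and 100% = reference inhibitor.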 The note with it: P. falciparum 3D7 crude extract, LDH APAD/NBT absorbance; at 2 µM; stronger effect = higher value. In general terms: A counterscreen serves to expose hits that act by an unwanted route or on another target.

Experiment [4] in a line: inhibition of 3D7 malaria parasite growth – strain 3D7 (AID 2306).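 Note: 0% = DMSO wells and 100% = chloroquine plus artemisinin control wells.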 The settings on record: P. falciparum 3D7 erythrocytic growth, LDH absorbance, 72 h; at 2 µM; stronger effect = higher value.
In experiment [5] the target is Calcium-dependent protein kinase 1 (Plasmodium falciparum (isolate 3D7)) (UniProt P62344). Nature of the experiment: PfCDPK1 kinase inhibitors, biochemical, TCAMS library (AID 1159585; cut-off not given, nearly all actives have IC50 up to about 0.98 µM;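 note: inhibitors leave more ATP so luminescence rises with inhibition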). The settings on record: recombinant PfCDPK1, Kinase-Glo ATP depletion luminescence. In general terms: In Kinase-Glo more light means more ATP remaining.
For experiment [6], the target named is Plasmodium falciparum protein kinase 6 (PK6, PF3D7_1337100) (UniProt Q8IDW1). Nature of the experiment: PfPK6 kinase inhibitors, biochemical, TCAMS library (AID 1159586). The settings on record: recombinant PfPK6, Kinase-Glo ATP depletion luminescence.
Experiment [7] deals with Protein kinase 7 (PK7), Plasmodium falciparum 3D7 (PF3D7_0213400) (UniProt Q7YTF7). Nature of the experiment: inhibition of Plasmodium PK7 catalytic activity – biochemical, TCAMS antimalarial set, Kinase-Glo luminescence (AID 1159587). The note with it: recombinant PfPK7, Kinase-Glo ATP depletion luminescence.
The target of experiment [8] is Calcium-dependent protein kinase 4 (Plasmodium falciparum (isolate 3D7)) (UniProt Q8IBS5). Nature of the experiment: PfCDPK4 kinase inhibitors, biochemical, TCAMS library (AID 1159588; cut-off not given, nearly all actives have IC50 up to about 0.91 µM). The settings on record: recombinant PfCDPK4, Kinase-Glo ATP depletion luminescence.
Calcium-dependent protein kinase 4 (Plasmodium falciparum (isolate 3D7)), sequence (Q8IBS5 whole entry, looked up): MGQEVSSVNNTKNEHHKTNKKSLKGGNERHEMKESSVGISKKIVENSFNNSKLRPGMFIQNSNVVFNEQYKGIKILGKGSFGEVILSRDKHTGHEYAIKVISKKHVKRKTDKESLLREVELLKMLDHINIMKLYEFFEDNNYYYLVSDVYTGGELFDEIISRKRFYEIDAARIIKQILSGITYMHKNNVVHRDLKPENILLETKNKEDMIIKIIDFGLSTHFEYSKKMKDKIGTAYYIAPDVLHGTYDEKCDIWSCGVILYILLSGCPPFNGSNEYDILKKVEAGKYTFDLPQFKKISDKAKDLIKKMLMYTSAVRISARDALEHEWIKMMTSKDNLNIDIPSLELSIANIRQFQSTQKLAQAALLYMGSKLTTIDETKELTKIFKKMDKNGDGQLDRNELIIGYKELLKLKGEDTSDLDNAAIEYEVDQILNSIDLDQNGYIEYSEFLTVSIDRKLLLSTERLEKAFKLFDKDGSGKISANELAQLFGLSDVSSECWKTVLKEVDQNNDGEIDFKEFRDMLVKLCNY

L-lactate dehydrogenase (Plasmodium falciparum (isolate CDC / Honduras)), sequence (Q27743 whole entry, looked up): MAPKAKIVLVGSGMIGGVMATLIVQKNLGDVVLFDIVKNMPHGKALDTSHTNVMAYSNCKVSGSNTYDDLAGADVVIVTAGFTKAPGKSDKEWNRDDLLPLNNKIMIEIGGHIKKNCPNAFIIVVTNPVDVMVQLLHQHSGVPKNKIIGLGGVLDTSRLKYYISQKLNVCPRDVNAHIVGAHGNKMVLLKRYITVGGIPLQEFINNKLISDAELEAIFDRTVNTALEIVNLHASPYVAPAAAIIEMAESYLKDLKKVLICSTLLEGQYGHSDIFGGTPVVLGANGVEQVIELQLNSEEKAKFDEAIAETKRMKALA
Protein kinase 7 (PK7), Plasmodium falciparum 3D7 (PF3D7_0213400), sequence (Q7YTF7 1-343): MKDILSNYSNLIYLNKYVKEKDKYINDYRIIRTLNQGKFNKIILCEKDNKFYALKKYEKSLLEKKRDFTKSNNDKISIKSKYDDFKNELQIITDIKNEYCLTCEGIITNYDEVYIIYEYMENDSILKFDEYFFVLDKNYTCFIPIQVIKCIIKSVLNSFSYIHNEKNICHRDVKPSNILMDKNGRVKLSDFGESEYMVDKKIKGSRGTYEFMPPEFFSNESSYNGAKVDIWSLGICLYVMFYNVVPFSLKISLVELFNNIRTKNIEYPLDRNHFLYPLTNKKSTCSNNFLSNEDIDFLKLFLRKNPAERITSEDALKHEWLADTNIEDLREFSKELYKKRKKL
Plasmodium falciparum protein kinase 6 (PK6, PF3D7_1337100), sequence (Q8IDW1 1-305): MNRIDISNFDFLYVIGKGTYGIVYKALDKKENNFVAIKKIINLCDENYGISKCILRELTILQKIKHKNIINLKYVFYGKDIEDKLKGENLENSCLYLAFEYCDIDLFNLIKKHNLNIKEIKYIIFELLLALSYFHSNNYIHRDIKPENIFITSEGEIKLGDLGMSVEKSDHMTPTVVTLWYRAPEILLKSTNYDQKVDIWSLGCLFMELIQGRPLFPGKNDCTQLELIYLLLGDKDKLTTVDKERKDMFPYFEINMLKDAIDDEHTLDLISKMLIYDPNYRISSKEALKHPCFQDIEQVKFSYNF
Calcium-dependent protein kinase 1 (Plasmodium falciparum (isolate 3D7)), sequence (P62344 whole entry, looked up): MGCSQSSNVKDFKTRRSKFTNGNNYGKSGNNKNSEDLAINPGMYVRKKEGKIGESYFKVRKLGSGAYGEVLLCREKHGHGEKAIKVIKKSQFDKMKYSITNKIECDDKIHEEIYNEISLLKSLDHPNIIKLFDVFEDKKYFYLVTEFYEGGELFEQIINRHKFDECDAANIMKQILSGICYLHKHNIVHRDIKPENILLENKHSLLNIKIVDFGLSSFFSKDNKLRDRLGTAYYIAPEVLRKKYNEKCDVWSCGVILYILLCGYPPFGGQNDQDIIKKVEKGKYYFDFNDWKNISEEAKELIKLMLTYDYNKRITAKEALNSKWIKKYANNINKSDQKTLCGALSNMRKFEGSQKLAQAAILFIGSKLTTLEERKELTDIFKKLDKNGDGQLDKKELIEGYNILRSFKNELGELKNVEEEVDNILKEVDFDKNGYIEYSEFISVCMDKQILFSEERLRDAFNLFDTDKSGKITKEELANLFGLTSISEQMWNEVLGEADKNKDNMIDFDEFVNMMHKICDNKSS

Turning to `CNCCc1c(O)ccc2ccccc12`, the growth inhibition is -1% (inactive) in experiment [1] and 94% (active) in experiment [4]. Besides, the inhibition was 6% (inactive) in experiment [2] and 2% (inactive) in experiment [3]. The result in experiment [5], in experiment [6], in experiment [7] and in experiment [8] was inactive.
With `O=C(Cc1cc(=O)oc2cc(O)ccc12)N1CCC(CN2CCC(c3c[nH]c4ccccc34)CC2)CC1`, the growth inhibition in experiment [1] was -11% (inactive); in experiment [4], 94% (active). Besides, the values for the inhibition in experiment [2] and in experiment [3] were 1% (inactive) and 3% (inactive), respectively. The outcome in experiment [5], in experiment [6], in experiment [7] and in experiment [8] was inactive.
As for `O=C(NC1CCC(CN2CCC(c3c[nH]c4ccccc34)CC2)CC1)c1cn(Cc2ccccc2)c2ccccc12` (configuration not stated), the growth inhibition in experiment [1] is 48% (inactive); in experiment [4], 91% (active). Besides, the values for the inhibition in experiment [2] and in experiment [3] were 84% (active) and -3% (inactive), respectively. The result in experiment [5], in experiment [6], in experiment [7] and in experiment [8] was inactive.
In the case of `COc1ccccc1CNCC(O)c1cc(C(F)(F)F)ccc1C(F)(F)F` (configuration not stated), the growth inhibition in experiment [1] is 95% (active); in experiment [4], 101% (active). The inhibition in experiment [2] was 10% (inactive); in experiment [3], 5% (inactive). For the same compound, the outcome in experiment [5], in experiment [6], in experiment [7] and in experiment [8] was inactive.
As to `CC(=O)C1(c2ccccc2)CCN(CCC2(c3ccc(Cl)c(Cl)c3)CN(C(=O)C3CCCC3)CCO2)CC1` (configuration not stated), the growth inhibition in experiment [1] is 70% (active); in experiment [4], 88% (active). The inhibition in experiment [2] is 11% (inactive); in experiment [3], 1% (inactive). Further, the result in experiment [5], in experiment [6], in experiment [7] and in experiment [8] was inactive.
As for `O=C(/C=C/C=C/c1ccccc1)NC1CCC(CN2CCC(c3c[nH]c4ccccc34)CC2)CC1` (configuration not stated), the growth inhibition is 66% (active) in experiment [1] and 100% (active) in experiment [4]. The results for the inhibition in experiment [2] and in experiment [3] were 49% (inactive) and 7% (inactive), respectively. For the same compound, the outcome in experiment [5], in experiment [6], in experiment [7] and in experiment [8] was inactive.
Regarding `C=C[C@H]1CN2CC[C@H]1C[C@H]2[C@H](OS(=O)(=O)O)c1ccnc2ccccc12`, the growth inhibition in experiment [1] is 15% (inactive); in experiment [4] it was 99% (active). For the same compound, the inhibition is 8% (inactive) in experiment [2] and 5% (inactive) in experiment [3]. For the same compound, the outcome in experiment [5], in experiment [6], in experiment [7] and in experiment [8] was inactive.
Take `Cc1cccc2[nH]cc(C3CCN(CC4CCC(NC(=O)/C=C/c5ccc(Cl)c(Cl)c5)CC4)CC3)c12` (configuration not stated): the values for the growth inhibition in experiment [1] and in experiment [4] were 97% (active) and 101% (active), respectively. The inhibition in experiment [2] was 88% (active); in experiment [3] it was -4% (inactive). The result in experiment [5], in experiment [6], in experiment [7] and in experiment [8] was inactive.
For `CC[C@H]1CN2CC[C@@H]1C[C@H]2[C@H](O)c1cc(-c2ccc(F)cc2)nc2ccc(O)cc12`, the growth inhibition in experiment [1] and in experiment [4] was 99% (active) each time. Moreover, the inhibition is 25% (inactive) in experiment [2] and -2% (inactive) in experiment [3]. For the same compound, the outcome in experiment [5], in experiment [6], in experiment [7] and in experiment [8] was inactive.
In the case of `Oc1ccc(Cl)cc1CN1CCC(CCOC(c2ccccc2)c2ccc(Cl)cc2)CC1` (configuration not stated), the values for the growth inhibition in experiment [1] and in experiment [4] were 100% (active) and 98% (active), respectively. Besides, the inhibition was 32% (inactive) in experiment [2] and 2% (inactive) in experiment [3]. Further, the outcome in experiment [5], in experiment [6], in experiment [7] and in experiment [8] was inactive.
Consider `CN1CCC(O)(c2ccc(Br)cc2)C(C(O)c2ccc(Br)cc2)C1` (configuration not stated), for which the growth inhibition in experiment [1] is 99% (active); in experiment [4], 98% (active). In addition, the inhibition was 28% (inactive) in experiment [2] and -5% (inactive) in experiment [3]. The result in experiment [5], in experiment [6], in experiment [7] and in experiment [8] was inactive.
As for `CC(Cc1ccc(OCCCCOc2ccccc2)cc1)NCCc1ccccc1Cl` (configuration not stated), the growth inhibition in experiment [1] was 58% (active); in experiment [4] it was 97% (active). Moreover, the inhibition was 100% (active) in experiment [2] and 1% (inactive) in experiment [3]. Further, the result in experiment [5], in experiment [6], in experiment [7] and in experiment [8] was inactive.
Consider `O=C(/C=C/c1cc(F)cc(C(F)(F)F)c1)N1CCC(CN2CCC(c3c[nH]c4ccccc34)CC2)CC1`, for which the growth inhibition in experiment [1] is 74% (active); in experiment [4], 101% (active). For the same compound, the inhibition in experiment [2] was 32% (inactive); in experiment [3], 3% (inactive). Further, the result in experiment [5], in experiment [6], in experiment [7] and in experiment [8] was inactive.
As for `CC[C@H]1CN2CC[C@H]1C[C@H]2[C@H](OC(=O)c1ccccc1)c1cc(C#N)nc2ccc(OC)cc12`, the values for the growth inhibition in experiment [1] and in experiment [4] were 49% (inactive) and 97% (active), respectively. Further, the inhibition in experiment [2] is 19% (inactive); in experiment [3], -2% (inactive). Also, the outcome in experiment [5], in experiment [6], in experiment [7] and in experiment [8] was inactive.
As to `CN1CC=C(c2c[nH]c3ccc(-c4ccccc4)cc23)CC1`, the growth inhibition was 60% (active) in experiment [1] and 93% (active) in experiment [4]. For the same compound, the values for the inhibition in experiment [2] and in experiment [3] were 14% (inactive) and -1% (inactive), respectively. Further, the result in experiment [5], in experiment [6], in experiment [7] and in experiment [8] was inactive.
As for `CC[C@H]1CN2CC[C@H]1C[C@H]2[C@H](O)c1cc(N2CCCC(C(=O)N(CC)CC)C2)nc2ccc(OC)cc12` (some centres not stated), the growth inhibition in experiment [1] was 99% (active); in experiment [4] it was 101% (active). In addition, the inhibition in experiment [2] is -13% (inactive); in experiment [3], -2% (inactive). For the same compound, the result in experiment [5], in experiment [6], in experiment [7] and in experiment [8] was inactive.
With `CN(Cc1ccccc1)C1CCN(CCc2c[nH]c3ccc(F)cc23)CC1`, the figures for the growth inhibition in experiment [1] and in experiment [4] were 91% (active) and 100% (active), respectively. Moreover, the inhibition in experiment [2] was 28% (inactive); in experiment [3], 5% (inactive). The outcome in experiment [5], in experiment [6], in experiment [7] and in experiment [8] was inactive.
With `CC[C@H]1CN2CC[C@H]1C[C@@H]2[C@@H](O)c1cc(Cl)nc2ccc(OC)cc12`, the growth inhibition in experiment [1] was 82% (active); in experiment [4], 98% (active). For the same compound, the inhibition in experiment [2] was -9% (inactive); in experiment [3], -2% (inactive). Also, the result in experiment [5], in experiment [6], in experiment [7] and in experiment [8] was inactive.
For the compound `CC(Cc1ccc(C2=CCNCC2)cc1)NCC(O)c1cccc(C(F)(F)F)c1` (configuration not stated), the values for the growth inhibition in experiment [1] and in experiment [4] were -2% (inactive) and 89% (active), respectively. In addition, the inhibition was 27% (inactive) in experiment [2] and 0% (inactive) in experiment [3]. Moreover, the outcome in experiment [5], in experiment [6], in experiment [7] and in experiment [8] was inactive.
